# Screening results (PubChem)
# Shown are actives, neighbours in structure and some others; about 3.1% of the full set was active somewhere.
# EPAC2 antag = Validation qHTS for antagonist of cAMP-regulated guanine nucleotide exchange factor 4 (EPAC2); EPAC2 Rap1B BODIPY-GDP exchange, fluorescence; AID 1645886, 2021; Rap guanine nucleotide exchange factor 4 (Homo sapiens), Q8WZA2; Potency, µM (doses to about 112 µM), actives largely listed as inhibitors; 16,000 tested, 1.7% active; note: nearly all actives have a fitted effect of over 40% in size
#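 Fluorescent exchange read-out: 100 nM EPAC2 with 250 nM RAP1B–BODIPY-GDP and 50 uM GDP; BODIPY-GDP release lowers fluorescence. Read at 480/540 nm every 5 min for 30 min at room temperature; normalized to 6.5 mM cAMP.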
# EPAC1 agonist = Validation qHTS for agonist of cAMP-regulated guanine nucleotide exchange factor 3 (EPAC1) | Rap guanine nucleotide exchange factor 3 (Homo sapiens), O95398 | EPAC1 Rap1b BODIPY-GDP exchange, fluorescence | Potency, µM, hits mostly activators | 16,000 tested, 1% active | AID 1645883, 2021; note: nearly all actives have a fitted effect of over 70% in size
# Hits are given with their value; i = inactive; ? = inconclusive; ! = not active in a repeat. Calls come from the whole dose curve; as a rule, active = well fitted curve in the direction sought with a large enough effect; inconclusive = small, poorly fitted or top-dose-only effect, or another doubt; inactive = no such curve, though single readings can be large; an effect the other way counts as inactive or inconclusive.
SMILES,EPAC2 antag,EPAC1 agonist
COc1cc(=O)n2c(c1C(=O)NCc1ccco1)CCN(Cc1ccc(F)cc1Cl)CC2,i,i
O=C(Nc1ccc(Cl)cc1)Nc1ccc(Cl)c(Cl)c1,?,i
Cc1cc(C)c(S(=O)(=O)Nc2ccccc2C(F)(F)F)c(C)c1,45µM,i
C#CCN(Cc1nc(N2CCOCC2)c2ccc(Cl)cc2n1)Cc1ccco1,50µM,i
CCOC(=O)N1CCN(Cc2ccc3c(c2)CN(C(=O)c2cc(-c4ccccc4)on2)CCO3)CC1,i,i
CC(=O)N1CCC2(CCCN(c3ccc(-c4ccccc4)cc3)C2)CC1,?,100µM
C=C[C@]1(C)C[C@@H](OC(=O)CSC(C)(C)CNC(=O)[C@H](N)C(C)C)[C@]2(C)[C@H](C)CC[C@]3(CCC(=O)[C@H]32)[C@@H](C)[C@@H]1O,i,i
C[C@@H]1CCC(=O)N(CC[C@H](Oc2ccccc2)c2ccccc2)CC1,79µM,i
O=C(c1cnccn1)N1CCC2(CCCN(C(c3ccccc3)c3ccccc3)C2)CC1,?,i
NC(Cc1ccccc1)C(=O)O (stereo unspecified),i,i
CN(C)c1ncc2nc(-c3cccs3)c(=O)n(CCC#N)c2n1,i,100µM
C=C[C@]1(C)C[C@@H](OC(=O)CSCCN(CC)CC)[C@]2(C)[C@H](C)CC[C@]3(CCC(=O)[C@H]32)[C@@H](C)[C@@H]1O,i,i
Cc1c(C(=O)NCC2COCCO2)cnn1-c1ncc2c(n1)-c1ccccc1CC2 (stereo unspecified),i,i
Cc1nc2sccn2c(=O)c1CCN1CCC(=C(c2ccc(F)cc2)c2ccc(F)cc2)CC1,50.1µM!,?
COC(=O)c1cn([C@@H]2C[C@@H](C(=O)N3CCCCCC3)N(Cc3cc4ccccc4s3)C2)nn1,?,i
CCCCC[C@H](O)C=C[C@H]1[C@H](O)CC(=O)[C@H]1CCCCCCC(=O)O,56.2µM,i
Cc1cnc(SCc2ccccn2)nc1C1CCCN(C(=O)c2ccc3c(c2)OCO3)C1 (stereo unspecified),i,i
